Screening results from PubChem.
Shn3 3UTR inh: inhibitors of Schnurri-3 3'UTR reporter in osteoblasts; actives 0.52% (n = 360,000); inhibition, % at 12.5 µM; Clone20 osteoblast Shn3 3'UTR firefly luciferase, 24 h;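 active means mean inhibition of at least 75% with every replicate also reaching 75%; inconclusive means mean inhibition at least 75% but some replicate below; inactive means mean inhibition below 75%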;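 further: 0% = median of neutral control wells and 100% = pilot-screen positive control compound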
HIF-2a inh: blocks HIF-2a reporter activity; 786-0 RCC cells HIF-2a reporter, luciferase luminescence, overnight; inhibition, % at 18.8 µM; actives 0.72% (n = 360,000);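 active means inhibition of the luminescence signal of 40% or more relative to plate controls, in a single-dose primary screen at 18.75 µM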
CF NFkB inh: blocks PAF-induced NF-kB reporter in cystic fibrosis cells | KKLEB NF-kB-GFP reporter, GFP fluorescence overnight | inhibition, % at 5 µM | actives 0.86% (n = 360,000);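 active means at least 50% inhibition at 5 µM, scaled per plate between neutral and stimulator controls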;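 further: PAF is a Pseudomonas aeruginosa culture filtrate used as stimulus; plate controls were PAF-stimulated DMSO wells for no effect and unstimulated DMSO wells for full effect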
TRPM1 prom inh: reduces MITF-dependent TRPM1 promoter luciferase signal | SK-MEL-5 TRPM1 promoter luciferase, 24 h | inhibition, % at 12.5 µM | actives 0.83% (n = 330,000);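 active means mean inhibition across replicates of 60% or more, whatever share of single replicates reaches that level; inconclusive means some that reach 60%, reason not given; inactive means mean inhibition across replicates below 60%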
Peg3 promoter: inhibitors of Peg3 promoter. HeLa PEG-Prom luciferase reporter, luminescence, overnight. inhibition, % at 20 µM. actives 1.7% (n = 360,000). AID 588405;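 active means inhibition of at least 50% at 20 µM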
KKLEB tox: counter-screen for CF NF-kB inhibitors: cytotoxicity; KKLEB CF airway cells viability, ATPlite luminescence, overnight; hits give low values; cells stimulated with P. aeruginosa culture filtrate; activity change (cytotoxicity), % at 5 µM; actives 0.36% (n = 360,000);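 active means corrected activity change at or below -50% at 5 µM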
Mdm2 MdmX conf: Mdm2/MdmX (human) interaction inhibition, confirmed. shares compounds with HIF-2a inh. SaOS-2 split-luciferase Mdm2/MdmX complementation, luminescence. inhibition, % at 8 µM. actives 99% (n = 740);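 active means mean inhibition of the luminescence signal across two replicates at or above 26 percent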
HIF-2a inh conf: HIF-2a inhibition, single concentration confirmation | 786-0 RCC cells, HIF-2a luciferase reporter luminescence, overnight | inhibition, % at 18.8 µM | AID 651580 | shares compounds with HIF-2a inh | actives 56% (n = 1,800);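 active means mean inhibition across four replicates of at least 40 percent at the single tested concentration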
HIF-1a cs: inhibits HIF-1a reporter, a counter-screen for HIF-2a inhibitors | shares compounds with HIF-2a inh | MiaPaCa-2 HIF-1a luciferase reporter, desferoxamine, overnight | inhibition, % at 18.8 µM | actives 72% (n = 1,800);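 active means mean inhibition of the reporter signal across four replicates at the single tested dose of 50% or more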
Numbers without * were called inactive; ? = inconclusive; . = not tested or not shown. An excerpt weighted towards active compounds, which were near 2.8% of everything screened.

SMILES	Shn3 3UTR inh	HIF-2a inh	CF NFkB inh	TRPM1 prom inh	Peg3 promoter	KKLEB tox	HIF-2a inh conf	HIF-1a cs	others
Cc1nc(CNC(=O)CC2C(=O)NCCN2Cc2cccc(Oc3ccccc3)c2)cs1 (stereo not drawn)	4	19	6	5	22	2	.	.
Cc1ccc(Sc2oc(/C=N/n3cnnc3)cc2Br)cc1	-11	6	-10	2	12	-10	.	.
O=C(Nc1ccccc1)c1cccc(-c2nnc(-c3ccccc3)o2)c1	-10	-39	21	-19	-30	-20	.	.
CCOC(=O)Nc1ccc2c(COC(=O)C(NS(=O)(=O)c3ccc(Cl)cc3)C(C)O)cc(=O)oc2c1 (stereo not drawn)	-15	-78	10	-15	-41	-4	.	.
Cc1ccc(S(=O)(=O)NCCC2=CCCCC2)cc1C(N)=O	73	7	-26	20	5	16	.	.
CNc1nc(NCc2cccc(OC)c2)c2sccc2n1	43	7	22	.	3	-16	.	.
Cc1ccc(S(=O)(=O)NC(=O)c2cc(C)n(-c3ccc(N(C)C)cc3)c2C)cc1	-9	-72	0	7	-70	-4	.	.
N#CCC(=O)N/N=C\c1cccc(OC/C=C/c2ccccc2)c1	-6	64*	-5	10	52*	9	71*	11
Cc1ccc2c(C(=O)CCl)c(C)[nH]c2c1	-20	0	78*	69*	50	-32	.	.	Mdm2 MdmX conf=103*
CCOc1ccc(NC(=O)CSc2ccc(-c3cccnc3)nn2)cc1	-15	-6	13	-17	-22	-4	.	.
COc1ccc(/C=N/Nc2cc(C)nc3ccc(Br)cc23)cc1	93*	46*	-127	99*	101*	-23	-15	106*
CC1S/C(=C(\C#N)C(N)=O)N(c2ccc(F)cc2)C1=O (stereo not drawn)	-1	-1	15	18	15	-6	.	.
CCN1CCN(CCNC(=O)c2ccc(/C=C3/Sc4ccccc4N(Cc4cccc(Cl)c4)C3=O)cc2)CC1	2	17	21	68*	97*	-29	.	.	Mdm2 MdmX conf=102*
FC(F)Sc1ccc(NC(=S)NCc2ccccc2)cc1	3	-114	-6	-14	-47	-4	.	.
Cc1nc2cc(-c3ccccc3)nn2c(C)c1CCC(=O)N1CCN(c2ccccc2)CC1	42	69*	-33	.	-35	15	79*	53*
O=C(CCl)N=c1sccn1Cc1ccccc1Cl	-12	8	78*	24	24	-68*	.	.	Mdm2 MdmX conf=103*
CCCCN(CC)c1nc(-c2ccncc2)nc2ccccc12	11	25	34	-11	32	-14	.	.
CCOC(=O)Cc1csc(N/N=C/c2ccc(C(F)(F)F)cc2)n1	30	58*	13	13	-53	-2	58*	17
O=C1c2cccc3cccc(c23)C(=O)N1CCO	12	-5	-21	.	-9	3	.	.
CC(C)[C@H](NS(=O)(=O)c1ccccc1)C(=O)OCC(=O)N1N=C(c2ccc(Cl)cc2)CC1c1ccco1 (stereo partly drawn)	15	50*	20	-3	5	-1	-3	89*
COc1ccc(/C=C/C(=O)OCC(=O)Nc2ccc(N3CCOCC3)cc2)cc1OC	11	15	5	-4	3	0	.	.
CC(=O)n1cc(N(C(=O)CCl)c2ccccc2)c2ccccc21	.	84*	90*	66*	45	-95*	95*	106*	Mdm2 MdmX conf=103*
COc1ccc(Cn2nnnc2C(c2cc3cccc(C)c3[nH]c2=O)N2CCN(C)CC2)cc1 (stereo not drawn)	11	41*	-24	-11	12	-5	-3	10
NC1=NC[C@@H](CC2CCCCC2)N1CCc1cc(C(F)(F)F)cc(C(F)(F)F)c1	97*	-27	15	99*	94*	4	.	.	Mdm2 MdmX conf=103*
O=C(Nc1ccc(C(=O)N2CCOCC2)cc1)c1ccccc1Cl	-36	-19	8	.	4	-1	.	.
SMILES	Shn3 3UTR inh	HIF-2a inh	CF NFkB inh	TRPM1 prom inh	Peg3 promoter	KKLEB tox	HIF-2a inh conf	HIF-1a cs	others
COc1cccc(CNc2nc(NC(C)C)nc3ccsc23)c1OC	67	19	-3	.	35	-13	.	.
CCOC(=O)Cc1ccc(NC(=O)c2ccc(C(C)(C)C)cc2)cc1	77	90*	8	6	-45	-10	97*	77*
COc1cc(/C=C/C(=O)c2ccc(C)c([N+](=O)[O-])c2)cc(OC)c1O	45	47*	43	8	63*	-39	21	36
Cc1cc(C2(c3ccc(O)c(C)c3)C(=O)Nc3ccccc32)ccc1O	32	45*	0	35	80*	4	22	69*
Cc1ccc(OCCNC(=O)C(=O)NCc2ccco2)cc1	28	19	13	5	20	-17	.	.
Cc1ccc(S(=O)(=O)C(NC(=O)c2ccccc2)=C(Cl)Cl)cc1	-2	41*	7	12	52*	-6	13	82*
COc1ccc(N(CC(=O)N/N=C/c2ccco2)S(=O)(=O)c2ccccc2)cc1Cl	-2	12	-17	-2	21	15	.	.
CCOC(=O)C(C)(C)N(Cc1ccccc1C)S(=O)(=O)c1ccc(Cl)c([N+](=O)[O-])c1	10	40*	2	8	100*	-1	21	42
C=C1C(=O)[C@]23C[C@H]1CC[C@H]2[C@]1(C)[C@@H](OC(C)=O)CC[C@@](C)(C(=O)OC)[C@H]1C[C@@H]3OC(C)=O	96*	97*	95*	.	99*	-97*	98*	107*
COc1ccccc1C=CC(=O)C=Cc1ccccc1OC	52	70*	-179	74*	99*	-4	55*	100*
O=C1C=CC(O)(c2cc(=O)c3c(O)cc(O)cc3o2)C=C1	97*	94*	75*	80*	84*	-52*	92*	103*
CN(C)CCCNc1cc(C(C)(C)C)nc2c(-c3ccc(Cl)cc3)cnn12	-43	-42	38	-26	104*	-19	.	.	Mdm2 MdmX conf=102*
O=C(Nc1ccccc1)C1=C[C@@H](c2csc3ccccc23)C[C@@H](OCc2ccc(CO)cc2)O1	20	9	1	16	17	-2	.	.
